# Laboratory results: PubChem BioAssay
# “And” between values parts separate entries of the source, which are not always exact repeats. Equal entries are not always repeated. Where a structure was tested more than once in an assay, its records may differ in their call. The source made the active and inactive calls.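 The calls were made as follows, unless noted: active = thallium flux through the channel raised or lowered by more than 3 SD from vehicle-only wells, actives on both sides; inactive = the rest.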
# Key:
# [1] = stimulators of nuclear beta-catenin in C2C12, primary screen, imaging, WNT3A-conditioned medium, mouse C2C12, NPC library (AID 1117326; in the data active = nuclear beta-catenin stimulation mostly above about 4.2%, no sharp cut-off; inactive = mostly below about 10%); settings: stronger effect = higher value
# [2] = stimulators of insulin release from INS-1E, primary screen, cell-based, 5 mM glucose, NPC library (AID 1117329;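 active = compound raises insulin release from rat beta cells at 5 mM glucose, no numeric limit stated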); settings: rat INS-1E insulin secretion, at 10 µM, stronger effect = higher value
# [3] = growth inhibition of GSK3B-pretreated HCT116 cells – cell-based, CellTiter-Glo, 0.2 to 20 µM (AID 1117336;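 active = compounds lowering colon cancer cell viability after pretreatment blocking the GSK3B kinase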); settings: HCT116 viability after GSK3B inhibitor, at 20 µM, stronger effect = higher value
# [4] = inhibition of endothelial tube formation, primary screen, imaging, VEGF stimulated, CD31 staining, tube area, NPC library (AID 1117340;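 active = compound that reduces growth-factor-driven endothelial tube area in a mixed cell culture, no cutoff stated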); settings: VEGF-stimulated ADSC/ECFC co-culture, at 10 µM, stronger effect = higher value
# [5] = glucagon-like peptide 1 release enhancers, primary assay, NCI-H716 cell line, NPC library (AID 1117341;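 active = compound raises GLP1 secretion from the human gut endocrine cells, with no numeric limit stated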); settings: NCI-H716 cells, at 10 µM, stronger effect = higher value
# [6] = HCT116 colon cancer cell growth inhibition, primary screen, CellTiter-Glo luminescence, NPC library (AID 1117342;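 active = compounds that lower survival of HCT116 colon cancer cells in the luminescence readout, no numeric limit stated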); settings: at 20 µM (top of the series)
# [7] = CellTiter-Glo luminescent readout of SW480 viability loss, NPC library primary (AID 1117343;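 active = compounds that lower viability of the colon cancer cells in the luminescence readout, with no numeric limit stated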); settings: CellTiter-Glo luminescence; at 20 µM (top of the series)
# [8] = decreased DLD-1 cellular survival, CellTiter-Glo luminescent readout, NPC compound collection, primary HTS (AID 1117346;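 active = compounds that lower survival of DLD-1 colon cancer cells in the luminescence readout, no cutoff given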); settings: DLD-1 viability, CellTiter-Glo luminescence; at 20 µM (top of the series)
# [9] = biological target: 6-phosphogluconate dehydrogenase, decarboxylating (Homo sapiens) (UniProt P52209); assay: 6PGD enzyme inhibitors, primary screen, biochemical, human, recombinant enzyme, NADPH absorbance (AID 1159550;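 active = at least 20% inhibition of 6-phosphogluconate dehydrogenase activity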); settings: recombinant 6PGD, NADPH absorbance 341 nm; at 10 µM; stronger effect = higher value
# [10] = differential killing of epithelial or mesenchymal cells, primary screen, imaging, PC-3E GFP, TEM4-18 mCherry, co-culture (AID 1345086;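 active = compounds killing one labelled cell type while sparing the other, by normalised counts and ratio limits, not self-fluorescent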;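 as to all read-outs here: cells exposed to compound for 72 h before imaging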;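 as to red/green cell ratio (normalised): normalised mesenchymal count divided by normalised epithelial count so high means epithelial killing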); settings: imaging cell counts, at 1 µM; for red/green cell ratio (normalised): actives lie on both sides, counts scaled to control wells, 1 = unselective
# [11] = survival rescue of mitochondrial mutant cells in low glucose, primary screen, MELAS cybrids, Rieske KO mouse fibroblasts, CellTiter-Glo (AID 1508586;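 active = mean z-score across replicates of 1.96 or higher in either the MELAS or the Rieske mutant cell line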;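 also: z relative to plate mean and SD of compound and empty wells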)
# F380Y = assay: modulators of BK channel variants, profiling panel, selectivity assay, cell-based, U2OS BacMam, thallium flux, beta subunits (AID 1259406); settings: at 30 µM;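 also: initial slope of Thallos dye fluorescence rise after thallium is added; log ratio against the mean of 0.3% DMSO vehicle wells on the same plate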
# F380Y/beta1 = assay: as above; settings: at 30 µM
# F380Y/beta2Delta = assay: as above; settings: at 30 µM
# F380Y/beta4 = assay: as above; settings: at 30 µM
# [12] = biological target: Calcium-activated potassium channel subunit alpha-1 (Homo sapiens) + Leucine-rich repeat-containing protein 26 (Homo sapiens) (UniProt Q12791+Q2I0M4); assay: as above; settings: F380Y/Slo1WT/gamma1, at 30 µM
# R275C = assay: as above; settings: at 30 µM
# R275C/beta1 = assay: as above; settings: at 30 µM
# [13] = sensitizers of A549 cells to miR-34 induction, primary screen, imaging, A549 dox-inducible miR-34, nuclei and caspase counts (AID 1347080;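 active = compounds whose cell count with miR-34 switched on is under 0.7 times the count with it off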); settings: A549 miR-34 inducible, Hoechst nuclei count, 48 h
# [14] = measured here: epithelial PC-3E GFP cell survival
# [15] = measured here: mesenchymal TEM4-18 mCherry cell survival
# [16] = MELAS cybrid survival, CellTiter-Glo 48 h, stronger effect = higher value
# [17] = Rieske KO mouse fibroblast survival, CellTiter-Glo 72 h
# [18] = stronger effect = lower value, cell number ratio, induced over uninduced
# [19] = measured here: relative caspase fold change +Dox/-Dox
# [20] = measured here: total cells with miR-34 induction, stronger effect = lower value
# [21] = measured here: total cells without miR-34 induction
# Chain of Calcium-activated potassium channel subunit alpha-1 (Homo sapiens) + Leucine-rich repeat-containing protein 26 (Homo sapiens) (Q2I0M4 whole entry, looked up, one chain of several): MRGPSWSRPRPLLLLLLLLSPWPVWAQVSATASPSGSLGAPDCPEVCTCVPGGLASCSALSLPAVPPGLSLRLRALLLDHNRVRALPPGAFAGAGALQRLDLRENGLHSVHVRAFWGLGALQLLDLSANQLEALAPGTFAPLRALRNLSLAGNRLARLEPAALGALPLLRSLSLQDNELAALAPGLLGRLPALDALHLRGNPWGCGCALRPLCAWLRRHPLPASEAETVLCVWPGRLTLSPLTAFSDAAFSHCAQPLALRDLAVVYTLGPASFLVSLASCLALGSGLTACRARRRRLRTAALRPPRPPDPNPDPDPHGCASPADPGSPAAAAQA
# Chain of 6-phosphogluconate dehydrogenase, decarboxylating (Homo sapiens) (P52209 whole entry, looked up): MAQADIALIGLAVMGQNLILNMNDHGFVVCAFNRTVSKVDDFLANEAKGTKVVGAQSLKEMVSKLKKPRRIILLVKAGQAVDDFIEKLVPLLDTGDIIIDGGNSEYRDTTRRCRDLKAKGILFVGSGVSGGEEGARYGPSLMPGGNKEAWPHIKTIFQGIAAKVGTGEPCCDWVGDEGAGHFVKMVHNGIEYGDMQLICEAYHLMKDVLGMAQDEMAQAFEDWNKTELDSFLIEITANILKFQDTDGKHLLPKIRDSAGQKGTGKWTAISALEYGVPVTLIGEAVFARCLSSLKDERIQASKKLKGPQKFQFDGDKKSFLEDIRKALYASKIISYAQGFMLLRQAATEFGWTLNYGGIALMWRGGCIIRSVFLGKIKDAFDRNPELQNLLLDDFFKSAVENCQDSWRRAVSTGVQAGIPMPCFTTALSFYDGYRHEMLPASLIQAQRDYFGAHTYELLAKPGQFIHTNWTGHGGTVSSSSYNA
smiles,measurement,setting,value
OC(CCN1CCCCC1)(c1ccccc1)C1CCCCC1 (stereo not given),nuclear beta-catenin stimulation,[1]; at 10 µM,-1.1% (inactive)
same,nuclear beta-catenin stimulation,"[1]; stimulation, at 2 µM",7.5%
same,insulin secretion stimulation,[2],12.4% (inactive)
same,viability decrease,[3],-59.3% (inactive)
same,tube area decrease,[4],5% (inactive)
same,GLP1 secretion stimulation,[5],3.3% (inactive)
same,inhibition of viability,[6],34.2% (inactive)
same,viability decrease (inhibition),[7],67.1% (active)
same,viability decrease (inhibition),[8],18.6% (inactive)
same,inhibition,[9],5.23% (inactive)
same,red/green cell ratio (normalised),[10],1.08 (inactive)
same,normalised cell number,[10]; [14],0.92
same,normalised cell number,[10]; [15],1
same,z-score,[11]; [16],0.423 (inactive)
same,z-score,[11]; [17],0.169
same,log fold change Tl+ flux,F380Y,0.0654 (inactive)
same,log fold change Tl+ flux,F380Y/beta1,0.00768 (inactive)
same,log fold change Tl+ flux,F380Y/beta2Delta,-0.0109 (inactive)
same,log fold change Tl+ flux,F380Y/beta4,0.0698 (inactive)
same,log fold change Tl+ flux,[12],-0.0285 (inactive)
same,log fold change Tl+ flux,R275C,-0.119 (active)
same,log fold change Tl+ flux,R275C/beta1,0.105 (inactive)
CN(C)CCC[C@@]1(c2ccc(F)cc2)OCc2cc(C#N)ccc21,nuclear beta-catenin stimulation,[1]; at 10 µM,2.2% (inactive)
same,nuclear beta-catenin stimulation,"[1]; stimulation, at 2 µM",-0.7%
same,insulin secretion stimulation,[2],31.7% (active)
same,viability decrease,[3],4.6% (inactive)
same,tube area decrease,[4],3.6% (inactive)
same,GLP1 secretion stimulation,[5],10.5% (inactive)
same,inhibition of viability,[6],-13.4% (inactive)
same,viability decrease (inhibition),[7],66.3% (active)
same,viability decrease (inhibition),[8],24.4% (inactive)
same,inhibition,[9],8.36% (inactive)
same,red/green cell ratio (normalised),[10],0.99 (inactive)
same,normalised cell number,[10]; [14],1.13
same,normalised cell number,[10]; [15],1.12
same,fold change,[13]; [18],1.02 (inactive) and 0.891 (inactive)
same,fold change,[13]; [19],2.21 and 1.15
same,cell count,[13]; [20],9600 and 9400
same,cell count,[13]; [21],9420 and 10600
same,z-score,[11]; [16],-0.471 (inactive) and -0.676 (inactive)
same,z-score,[11]; [17],-0.0102 and -1.12
same,log fold change Tl+ flux,F380Y,0.0406 (inactive)
same,log fold change Tl+ flux,F380Y/beta1,-0.0013 (inactive)
same,log fold change Tl+ flux,F380Y/beta2Delta,0.0188 (inactive)
same,log fold change Tl+ flux,F380Y/beta4,0.042 (inactive)
same,log fold change Tl+ flux,[12],-0.0413 (inactive)
same,log fold change Tl+ flux,R275C,-0.0846 (inactive)
same,log fold change Tl+ flux,R275C/beta1,0.0547 (inactive)
CN(C)CCC=C1c2ccccc2CCc2ccccc21,nuclear beta-catenin stimulation,[1]; at 10 µM,-0.4% (inactive)
same,nuclear beta-catenin stimulation,"[1]; stimulation, at 2 µM",1.1%
same,insulin secretion stimulation,[2],41.5% (active)
same,viability decrease,[3],-59% (inactive)
same,tube area decrease,[4],25% (inactive)
same,GLP1 secretion stimulation,[5],5% (inactive)
same,inhibition of viability,[6],21.5% (inactive)
same,viability decrease (inhibition),[7],72.1% (active)
same,viability decrease (inhibition),[8],-1.8% (inactive)
same,inhibition,[9],6.7% (inactive)
same,red/green cell ratio (normalised),[10],1 (inactive)
same,normalised cell number,[10]; [14],1.31
same,normalised cell number,[10]; [15],1.31
same,z-score,[11]; [16],-0.201 (inactive) and -0.81 (inactive)
same,z-score,[11]; [17],-0.129 and 0.0803
same,log fold change Tl+ flux,F380Y,0.184 (active)
same,log fold change Tl+ flux,F380Y/beta1,0.103 (inactive)
same,log fold change Tl+ flux,F380Y/beta2Delta,0.179 (active)
same,log fold change Tl+ flux,F380Y/beta4,0.189 (active)
same,log fold change Tl+ flux,[12],0.0267 (inactive)
same,log fold change Tl+ flux,R275C,0.07 (inactive)
same,log fold change Tl+ flux,R275C/beta1,0.106 (inactive)
NS(=O)(=O)c1cc(C2(O)NC(=O)c3ccccc32)ccc1Cl (stereo not given),nuclear beta-catenin stimulation,[1]; at 10 µM,2.1% (inactive)
same,nuclear beta-catenin stimulation,"[1]; stimulation, at 2 µM",6.2%
same,insulin secretion stimulation,[2],0.8% (inactive)
same,viability decrease,[3],-12.6% (inactive)
same,tube area decrease,[4],2.3% (inactive)
same,GLP1 secretion stimulation,[5],-2% (inactive)
same,inhibition of viability,[6],-5.17% (inactive)
same,viability decrease (inhibition),[7],16.8% (inactive)
same,viability decrease (inhibition),[8],-4% (inactive)
same,inhibition,[9],7.34% (inactive)
same,red/green cell ratio (normalised),[10],1.08 (inactive)
same,normalised cell number,[10]; [14],1.2
same,normalised cell number,[10]; [15],1.3
same,fold change,[13]; [18],0.98 (inactive) and 0.828 (inactive) and 0.88 (inactive)
same,fold change,[13]; [19],1.92 and 1.71 and 1.64
same,cell count,[13]; [20],11100 and 8640 and 10800
same,cell count,[13]; [21],11400 and 10400 and 12300
same,z-score,[11]; [16],-0.366 (inactive)
same,z-score,[11]; [17],-0.339
same,log fold change Tl+ flux,F380Y,-0.0172 (inactive)
same,log fold change Tl+ flux,F380Y/beta1,-0.0295 (inactive)
same,log fold change Tl+ flux,F380Y/beta2Delta,-0.039 (inactive)
same,log fold change Tl+ flux,F380Y/beta4,-0.0276 (inactive)
same,log fold change Tl+ flux,[12],-0.00177 (inactive)
same,log fold change Tl+ flux,R275C,-0.0359 (inactive)
same,log fold change Tl+ flux,R275C/beta1,-0.0254 (inactive)
CN(C)CCCN1c2ccccc2Sc2ccc(Cl)cc21,nuclear beta-catenin stimulation,[1]; at 10 µM,5.5% (inactive)
same,nuclear beta-catenin stimulation,"[1]; stimulation, at 2 µM",0.9%
same,insulin secretion stimulation,[2],8.9% (inactive)
same,viability decrease,[3],82% (active)
same,tube area decrease,[4],68.7% (active)
same,GLP1 secretion stimulation,[5],15.5% (inactive)
same,inhibition of viability,[6],96.1% (active)
same,viability decrease (inhibition),[7],128% (active)
same,viability decrease (inhibition),[8],93.1% (active)
same,inhibition,[9],10.5% (inactive)
same,red/green cell ratio (normalised),[10],1.34 (inactive)
same,normalised cell number,[10]; [14],0.97
same,normalised cell number,[10]; [15],1.3
same,z-score,[11]; [16],2.27 (active) and 0.163 (inactive) and 0.651 (inactive)
same,z-score,[11]; [17],-0.778 and 0.446 and 0.902
same,log fold change Tl+ flux,F380Y,0.156 (active)
same,log fold change Tl+ flux,F380Y/beta1,-0.176 (active)
same,log fold change Tl+ flux,F380Y/beta2Delta,0.221 (active)
same,log fold change Tl+ flux,F380Y/beta4,0.171 (active)
same,log fold change Tl+ flux,[12],0.0114 (inactive)
same,log fold change Tl+ flux,R275C,-0.0248 (inactive)
same,log fold change Tl+ flux,R275C/beta1,0.272 (active)
OCCN1CCN(CCCN2c3ccccc3Sc3ccc(Cl)cc32)CC1,nuclear beta-catenin stimulation,[1]; at 10 µM,73.5% (active)
same,nuclear beta-catenin stimulation,"[1]; stimulation, at 2 µM",2.8%
same,insulin secretion stimulation,[2],3.5% (inactive)
same,viability decrease,[3],99.5% (active)
same,tube area decrease,[4],104% (active)
same,GLP1 secretion stimulation,[5],45% (active)
same,inhibition of viability,[6],100% (active)
same,viability decrease (inhibition),[7],116% (active)
same,viability decrease (inhibition),[8],101% (active)
same,inhibition,[9],10.3% (inactive)
same,red/green cell ratio (normalised),[10],1.35 (inactive)
same,normalised cell number,[10]; [14],0.97
same,normalised cell number,[10]; [15],1.32
same,z-score,[11]; [16],0.299 (inactive)
same,z-score,[11]; [17],0.539
same,log fold change Tl+ flux,F380Y,0.23 (active)
same,log fold change Tl+ flux,F380Y/beta1,0.097 (inactive)
same,log fold change Tl+ flux,F380Y/beta2Delta,0.336 (active)
same,log fold change Tl+ flux,F380Y/beta4,0.284 (active)
same,log fold change Tl+ flux,[12],-0.0145 (inactive)
same,log fold change Tl+ flux,R275C,-0.201 (active)
same,log fold change Tl+ flux,R275C/beta1,0.341 (active)
